Assay results from PubChem BioAssay (NCI).
About 79,000 compounds went through this panel and 15% of them were active in at least one assay; those are over-represented in the sample as a whole. Calls of active or inactive are those of the source. Cut-off read from the data, not from the text of the source: active = growth inhibition above about 70%; inactive = the rest.

Experiments:
[1] = NCI Yeast Anticancer Drug Screen. Data for the rad52 strain (AID 147);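 note: 0% = growth of vehicle-treated control cultures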; conditions: S. cerevisiae rad52 mutant growth inhibition, active compounds read high
Summary of the method: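 Screen used a yeast mutant impaired in DNA repair. After compound exposure, growth was measured. Values reflect inhibition compared with vehicle-treated cells.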

[2] = NCI Yeast Anticancer Drug Screen. Data for the wt1 strain (AID 149);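 note: 0% = growth of vehicle-treated wt1 cultures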; conditions: S. cerevisiae wt1 strain (SPY 50644) growth inhibition, active compounds read high
Summary of the method: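 Each compound is tested on wt1 yeast and the loss of growth versus vehicle gives the inhibition value.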

[3] = NCI Yeast Anticancer Drug Screen. Data for the rad50EPP+ strain (AID 151);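 note: 0% = growth of vehicle-treated control cultures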; conditions: S. cerevisiae rad50 mutant strain, active compounds read high
Summary of the method: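 Exposing the rad50EPP+ strain to each compound, growth was compared with vehicle-only cultures to give inhibition.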

[4] = NCI Yeast Anticancer Drug Screen. Data for the rad50 strain (AID 155);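 note: 0% = growth of vehicle-only cultures of the same strain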; conditions: S. cerevisiae rad50 strain growth inhibition, active compounds read high
Summary of the method: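 Vehicle-treated cultures provide the reference for the growth inhibition reported for compound-exposed, repair-deficient yeast.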

[5] = NCI Yeast Anticancer Drug Screen. Data for the mec2-1 strain (AID 157); conditions: S. cerevisiae mec2-1 strain, active compounds read high
Summary of the method: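 Readout is yeast growth inhibition, normalised to vehicle-treated controls, in the mec2-1 strain exposed to compound.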

[6] = NCI Yeast Anticancer Drug Screen. Data for the rad14 strain (AID 159);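 note: 0% = growth of vehicle-treated control cultures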; conditions: S. cerevisiae rad14 strain growth inhibition, active compounds read high
Summary of the method: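 Inhibition of growth is reported for a repair-deficient yeast mutant following compound treatment, calculated relative to cultures that received vehicle.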

[7] = NCI Yeast Anticancer Drug Screen. Data for the sgs1 mgt1 strain (AID 161);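 note: 0% = growth of cultures given vehicle only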; conditions: S. cerevisiae sgs1 mgt1 strain, active compounds read high
Summary of the method: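 Percent growth inhibition was derived by comparing compound-exposed mutant yeast with vehicle-exposed cultures. The strain carries alterations in DNA damage repair.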

[8] = NCI Yeast Anticancer Drug Screen. Data for the cln2 rad14 strain (AID 165);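 note: 0% = growth equal to vehicle treated cultures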; conditions: S. cerevisiae cln2 rad14 strain, active compounds read high
Summary of the method: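 Relative to vehicle controls, growth inhibition of compound-treated cln2 rad14 yeast was recorded.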

[9] = NCI Yeast Anticancer Drug Screen. Data for the bub3 strain (AID 167); conditions: S. cerevisiae bub3 mutant strain, active compounds read high
Summary of the method: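 Mutant yeast screening strain plus compound; vehicle-treated cultures serve as the 0% inhibition reference.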

[10] = NCI Yeast Anticancer Drug Screen. Data for the wt2 strain (AID 169); conditions: S. cerevisiae wt2 strain growth inhibition, active compounds read high
Summary of the method: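 Values express reduction in yeast growth under compound treatment, referenced to vehicle-treated cells.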

[11] = NCI Yeast Anticancer Drug Screen. Data for the mlh1 strain (AID 171);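 note: 0% = growth of vehicle-treated control cultures of the same strain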; conditions: S. cerevisiae mlh1 strain growth inhibition, active compounds read high
Summary of the method: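 Steps: expose the defined-mutant yeast strain to compound; expose a parallel culture to vehicle; measure growth; express compound effect as inhibition relative to the vehicle culture.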

[12] = NCI Yeast Anticancer Drug Screen. Data for the sgs1 strain (AID 173);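 note: 0% = growth of vehicle-only control cultures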; conditions: S. cerevisiae sgs1 mutant, active compounds read high
Summary of the method: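 Treat defined-mutant yeast with compound; measure growth; calculate inhibition relative to vehicle-treated cells.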

[13] = NCI Yeast Anticancer Drug Screen. Data for the mlh1 rad18 strain (AID 175); conditions: S. cerevisiae mlh1 rad18 strain growth inhibition, active compounds read high
Summary of the method: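 Test agents were incubated with a yeast strain of defined genotype (DNA damage repair defect). Inhibition of growth was derived by comparison with vehicle-exposed cultures.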

[14] = NCI Yeast Anticancer Drug Screen. Data for the rad18 strain (AID 177); conditions: S. cerevisiae rad18 mutant growth inhibition, active compounds read high
Summary of the method: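 A genetically defined yeast mutant impaired in DNA damage repair was treated with test compounds, then its growth was measured against cultures receiving vehicle alone.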

[15] = NCI Yeast Anticancer Drug Screen. Data for the mgt1 strain (AID 153); conditions: S. cerevisiae mgt1 mutant growth inhibition, active compounds read high
Summary of the method: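 Genetically defined yeast (mgt1) treated with compound; inhibition of growth expressed against vehicle-treated controls.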

[16] = at 5.0 µM (retest, dose inferred, filed as 0.5)
[17] = at 50.0 µM (retest, dose inferred, filed as 5.0)

Measured: growth inhibition

O=[N+]([O-])c1cccc2nc3ccccc3c(NCCCN3CCOCC3)c12
inactive: [2]; at 1.2 µM -8% | [2]; at 3.7 µM 38% | [3]; at 1.2 µM 19% | [3]; at 3.7 µM 46% | [9]; at 1.2 µM -14% | [9]; at 3.7 µM 0% | [9]; [16] 0% | [9]; at 11.0 µM 53% | [10]; at 1.2 µM -1% | [10]; at 3.7 µM 19% | [11]; at 1.2 µM 16% | [11]; at 3.7 µM 54%
active: [1]; at 1.2 µM 95% | [1]; at 3.7 µM 97% | [1]; at 11.0 µM 98% | [1]; at 33.0 µM 98% | [1]; at 100.0 µM 98% | [2]; at 11.0 µM 90% | [2]; at 33.0 µM 97% | [2]; at 100.0 µM 98% | [3]; at 11.0 µM 76% | [3]; at 33.0 µM 92% | [3]; at 100.0 µM 96% | [4]; at 1.2 µM 89% | [4]; at 3.7 µM 94% | [4]; [16] 85% | [4]; at 11.0 µM 96% | [4]; at 33.0 µM 97% | [4]; [17] 97% | [4]; at 50.0 µM 96% | [4]; at 100.0 µM 98% | [5]; at 1.2 µM 90% | [5]; at 3.7 µM 97% | [5]; [16] 91% | [5]; at 11.0 µM 98% | [5]; at 33.0 µM 99% | [5]; [17] 99% | [5]; at 50.0 µM 97.3% | [5]; at 100.0 µM 99% | [6]; at 1.2 µM 98% | [6]; at 3.7 µM 98% | [6]; at 11.0 µM 98% | [6]; at 33.0 µM 98% | [6]; at 100.0 µM 98% | [7]; [16] 92% | [7]; [17] 98% | [7]; at 50.0 µM 96.9% | [8]; [16] 98% | [8]; [17] 99% | [8]; at 50.0 µM 98.4% | [9]; at 33.0 µM 93% | [9]; [17] 97% | [9]; at 50.0 µM 90.1% | [9]; at 100.0 µM 98% | [10]; at 11.0 µM 76% | [10]; at 33.0 µM 96% | [10]; at 100.0 µM 98% | [11]; at 11.0 µM 94% | [11]; at 33.0 µM 98% | [11]; at 100.0 µM 99% | [12]; at 1.2 µM 91% | [12]; at 3.7 µM 94% | [12]; at 11.0 µM 96% | [12]; at 33.0 µM 97% | [12]; at 100.0 µM 98% | [13]; [16] 95% | [13]; [17] 98% | [13]; at 50.0 µM 98.2% | [14]; at 1.2 µM 96% | [14]; at 3.7 µM 96% | [14]; at 11.0 µM 97% | [14]; at 33.0 µM 97% | [14]; at 100.0 µM 99%

CNC(=O)OCc1c(COC(=O)NC)c(-c2ccc(Cl)c(Cl)c2)n2c1CCC2
active: [1]; at 33.0 µM 77% | [1]; at 100.0 µM 97% | [15]; at 33.0 µM 95% | [15]; at 100.0 µM 98% | [4]; at 33.0 µM 87% | [4]; [17] 98% | [4]; at 50.0 µM 84.9% | [4]; at 100.0 µM 97% | [5]; at 33.0 µM 85% | [5]; [17] 98% | [5]; at 50.0 µM 87.5%
inactive: [1]; at 1.2 µM -21% | [1]; at 3.7 µM -27% | [1]; at 11.0 µM -14% | [3]; at 1.2 µM -19% | [3]; at 3.7 µM -21% | [3]; at 11.0 µM -31% | [3]; at 33.0 µM -28% | [3]; at 100.0 µM 4% | [15]; at 1.2 µM -66% | [15]; at 3.7 µM -73% | [15]; at 11.0 µM -69% | [4]; at 1.2 µM -51% | [4]; at 3.7 µM -51% | [4]; [16] 17% | [4]; at 11.0 µM -37% | [5]; at 1.2 µM -74% | [5]; at 3.7 µM -47% | [5]; [16] -5% | [5]; at 11.0 µM -32%
